Inconclusive results are not listed. Calls of active or inactive are those of the source. Unless noted, calls come from the whole dose curve; as a rule, active = well fitted curve in the direction sought with a large enough effect; inconclusive = small, poorly fitted or top-dose-only effect, or another doubt; inactive = no such curve, though single readings can be large; an effect the other way counts as inactive or inconclusive.
Tests used:
[1] = target: Aldehyde dehydrogenase, mitochondrial (Homo sapiens) (UniProt P05091); assay: qHTS for Inhibitors of the Aldehyde Dehydrogenase Family (ALDH2) Confirmatory screens (AID 2061303; active = well fitted inhibition curve with a large enough effect; title and protocol of this record describe different tests; note: nearly all actives have a fitted effect of over 45% in size; note: potency is the fitted concentration of half-maximal effect)
[2] = qHTS for Inhibitors of the Aldehyde Dehydrogenase Family (ALDH1A2, ALDH1A3, ALDH2, ALDH3A1) (AID 2061307); note: nearly all actives have a fitted effect of over 50% in size; for Potency: test system not described further here; potency is the fitted concentration of half-maximal effect
[3] = target: Aldehyde dehydrogenase, mitochondrial (Homo sapiens) (UniProt P05091); assay: qHTS for Inhibitors of the Aldehyde Dehydrogenase Family (ALDH2) Primary screen (AID 2061308); note: nearly all actives have a fitted effect of over 55% in size; note: potency is the fitted concentration of half-maximal effect
[4] = target: Retinaldehyde dehydrogenase 3 (Homo sapiens) (UniProt P47895); assay: qHTS for Inhibitors of the Aldehyde Dehydrogenase Family (ALDH1A3) Validation screen (AID 2061312); note: nearly all actives have a fitted effect of over 45% in size
[5] = target: Retinal dehydrogenase 2 (Homo sapiens) (UniProt O94788); assay: qHTS for Inhibitors of the Aldehyde Dehydrogenase Family (ALDH1A2) Confirmation screens (AID 2061314); note: nearly all actives have a fitted effect of over 65% in size; note: potency is the fitted concentration of half-maximal effect
[6] = target: Retinaldehyde dehydrogenase 3 (Homo sapiens) (UniProt P47895); assay: qHTS for Inhibitors of the Aldehyde Dehydrogenase Family (ALDH1A3) Primary screen (AID 2061315); note: potency is the fitted concentration of half-maximal effect
[7] = target: Aldehyde dehydrogenase 1A1 (Homo sapiens) (UniProt P00352); assay: qHTS for Inhibitors of the Aldehyde Dehydrogenase Family (ALDH1A1) Confirmatory screens (AID 2061316); note: nearly all actives have a fitted effect of over 65% in size; note: potency is the fitted concentration of half-maximal effect
[8] = target: Retinaldehyde dehydrogenase 3 (Homo sapiens) (UniProt P47895); assay: qHTS for Inhibitors of the Aldehyde Dehydrogenase Family (ALDH1A3) Confirmatory screens (AID 2061311); note: potency is the fitted concentration of half-maximal effect; nearly all actives have a fitted effect of over 60% in size
[9] = BET inhibitor-based combinations targeting novel dependencies in MECOM-rearranged (r) AML: AML-191 cell line (AID 2202236; note: nearly all actives have a fitted effect of over 35% in size; note: potency is the fitted concentration of half-maximal effect)
Method in brief: (§1)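 Luminescent ATP readout (CellTiter-Glo) after 48 hr drug exposure gives viability. Curves span 11 concentrations and are normalized to DMSO and empty wells. Activity is reported as area under the curve and its Z-transform within each cell line.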

[10] = BET inhibitor-based combinations targeting novel dependencies in MECOM-rearranged (r) AML: AML-194 cell line (AID 2202237; note: nearly all actives have a fitted effect of over 40% in size; note: potency is the fitted concentration of half-maximal effect)
Method in brief: as §1

[11] = BET inhibitor-based combinations targeting novel dependencies in MECOM-rearranged (r) AML: OCI-AML3 cell line (AID 2202232); settings: Potency: OCI-AML3 viability; note: series mostly up to about 46 µM; nearly all actives have a fitted effect of over 35% in size
Method in brief: as §1

[12] = BET inhibitor-based combinations targeting novel dependencies in MECOM-rearranged (r) AML: UCSD-AML1 cell line (AID 2202235); note: series mostly up to about 46 µM; nearly all actives have a fitted effect of over 40% in size
Method in brief: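 Luminescent ATP readout (CellTiter-Glo, 15 min at room temperature) after 48 hr drug exposure gave viability. Dose-response curves, normalized to DMSO and empty-well controls, were summarized as area under the curve and its mean-centred Z-score.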

Measured: Potency

CC1(C)S[C@@H]2[C@H](NC(=O)[C@H](NC(=O)N3CCN(S(C)(=O)=O)C3=O)c3ccccc3)C(=O)N2[C@H]1C(=O)O
inactive: [1] | [2] | [3] | [4] | [5] | [6] | [7]

CC(=O)N1CCN(C(=S)Nc2cc(C)ccn2)CC1
inactive: [1] | [2] | [3] | [5] | [6]

Cc1cc(=O)oc2c(C=O)c(O)ccc12
active: [8] 12.7 µM | [7] 8.96 µM
inactive: [1] | [2] | [3]

CCN(CC)CCOc1ccc(/C(=C(\Cl)c2ccccc2)c2ccccc2)cc1
active: [9] 18.6 µM | [10] 23.5 µM
not listed: [8] | [11] | [12]
inactive: all other assays above

O=C(O)c1ccc(-n2cccc2/C=C2\SC(=O)N(Cc3ccccc3Cl)C2=O)cc1
active: [2] 7.12 µM | [5] 5.65 µM
inactive: [1] | [3] | [6]

CN(Cc1ncc[nH]1)c1ncnc2ccc(-c3ccc4c(c3)OCO4)cc12
inactive: [1] | [2] | [3] | [5] | [6] | [7]

O=C(Nc1ccc(Cl)c(Cl)c1)Nc1nnc(NC2CCNCC2)s1
inactive: [1] | [2] | [3] | [7]
active: [8] 11.3 µM

COc1cccc(OC)c1C1=Nn2c(nnc2-c2ccccc2C)SC1
inactive: [1] | [2] | [3] | [5] | [6]

COc1ccc(C2Nc3ccccc3C(=O)N2Cc2ccc(C(F)(F)F)cc2)cc1COc1ccc(NC(C)=O)cc1 (stereo not drawn)
active: [1] 0.447 µM | [2] 3.57 µM | [8] 2.51 µM | [7] 22.5 µM
inactive: [3] | [6]

Cc1cc2c(s1)c(C=O)c(C(=O)NCc1ccccc1F)n2C
inactive: [1] | [3] | [5] | [6]
active: [2] 1.27 µM

COc1ccc(C2Nc3ccccc3C(=O)N2Cc2ccccc2)cc1COc1ccc(C(N)=O)cc1 (stereo not drawn)
inactive: [3] | [6]
active: [1] 5.62 µM | [2] 2.83 µM | [5] 14.1 µM

Fc1cc(Nc2nc(-c3ccncc3)nc3ccccc23)ccc1N1CCNCC1
inactive: [1] | [2] | [3] | [5] | [6]

Cc1cccc(-n2cnc3cc(C(=O)N4CCC(Br)CC4)ccc32)c1
inactive: [1] | [2] | [3] | [5] | [6]

COc1ccc(-c2nc3ccccc3c(=O)n2Cc2ccc(CNC(=O)CO)cc2)cc1COc1ccc(NC(C)=O)cc1
active: [2] 8.96 µM | [5] 15.9 µM
inactive: [1] | [3]

CCCCNc1nc(C#N)nc(Nc2ccccc2)n1
active: [1] 2.51 µM | [2] 0.501 µM
inactive: [3] | [5] | [6]

O=C(Nc1ncc(Cc2ccc(C(F)(F)F)cc2)s1)c1ncc(-c2ccccc2)[nH]1
inactive: [1] | [2] | [3] | [5] | [6]

O=C(Nc1ccc2ccccc2c1)Nc1nnc(-c2cccnc2)s1
active: [5] 12.7 µM
inactive: [1] | [2] | [3] | [6]

COc1cc2nc(N3CCCC3)nc(NCCCCCN3CCCC3)c2cc1OC
inactive: [1] | [2] | [3] | [4] | [5] | [6]

CC(C)(C)OC(=O)N1CCN(c2ccc(NCc3ccnc(-c4ccc(C#N)cc4)n3)cc2)CC1
active: [1] 0.504 µM | [2] 0.357 µM | [3] 0.282 µM
inactive: [5] | [6]

Cc1ccc(OCCn2c(CCNC(=O)CCc3ccc(N)cc3)nc3ccccc32)cc1
inactive: [1] | [2] | [3] | [5] | [6]

CCCCN(C)C(=O)Cn1nc(-c2ccncc2)ccc1=O
inactive: [1] | [2] | [3] | [5] | [6]

CC1(C)CC2CC(C)(CN2S(=O)(=O)c2ccc(C(=O)Nc3cccc(S(=O)(=O)N4CCOCC4)c3)cc2)C1 (stereo not drawn)
inactive: [3] | [6] | [7]
active: [1] 0.355 µM | [2] 0.447 µM | [5] 8.96 µM

CCN(CC)c1cc2c(cc1S(=O)(=O)Nc1ccc(C)c(C)c1)CCC(=O)N2
inactive: [1] | [2] | [3] | [5] | [6]

O=C(NCCc1nc2ccccc2n1CCOc1cccc(Br)c1)C1CCCCC1
inactive: [1] | [2] | [3] | [5] | [6]

O=C(Nc1cccc([S+](=O)([O-])Nc2ccccc2F)c1)c1ccccc1
inactive: [1] | [2] | [3] | [5] | [6] | [7]

COc1cc([C@@H](O[C@@H]2O[C@H](CO)[C@@H](O)[C@H](O)[C@H]2O)[C@@H]2CO[C@H](c3ccc(O)c(OC)c3)[C@H]2CO)ccc1O
inactive: [1] | [2] | [3] | [5] | [7]

CC(=O)Nc1ccc(OC2=NS(=O)(=O)c3ccccc32)cc1
inactive: [1] | [2] | [3] | [5] | [6] | [7]

N=c1c2c(ncn1-c1ccccc1)Oc1ccc3ccccc3c1C2c1ccc2c(c1)OCCO2 (stereo not drawn)
inactive: [1] | [2] | [3] | [5] | [6] | [7]

CN1CCN(c2cccc(Nc3nn4c(=O)c5ccc(F)cc5nc4s3)c2)CC1
inactive: [1] | [2] | [3] | [6]

CCCc1nnc(-c2cnn(C)c2N)n1CCCn1ccnc1
inactive: [1] | [2] | [3] | [5] | [6] | [7]

S=C(Nc1cc(Cl)ccn1)N1CCN(c2cccc(Cl)c2Cl)CC1
active: [1] 15.8 µM | [2] 3.98 µM | [5] 25.2 µM | [7] 3.18 µM
inactive: [3] | [6]

O=C(O)c1ccccc1OC1=NS(=O)(=O)c2ccccc21
inactive: [1] | [2] | [3] | [5] | [6] | [7]

Nc1ccc2c(c1)S(=O)(=O)NC2=O
inactive: [1] | [2] | [3] | [5] | [6] | [7]

O=C(O)c1cccc(S(=O)(=O)Nc2nccs2)c1
inactive: [1] | [2] | [3] | [5] | [7]

N#Cc1c(-c2ccc(O)cc2)no[n+]1[O-]
active: [2] 12.7 µM
inactive: [1] | [3] | [6]

Cc1cnc(-c2ccccc2C(F)F)nc1NCc1ccc(-n2ccnn2)cc1
inactive: [3] | [6]
active: [1] 25.1 µM | [2] 4.47 µM

COc1ccc(CCCN2CCC(COC(c3ccccc3)c3ccccc3)CC2)cc1
inactive: [1] | [2] | [3] | [5] | [6] | [7]

N#Cc1nc(Nc2cccc(F)c2)nc(NC2CCCC2)n1
inactive: [3] | [6]
active: [1] 1.78 µM | [2] 3.55 µM

N[C@@H](CO)C(=O)Nc1ccc(Cl)cc1C(=O)c1ccc[nH]1
inactive: [1] | [2] | [3] | [6]

NC(=O)C[C@H](N)C(=O)Nc1ccc(Cl)cc1C(=O)c1ccc[nH]1
inactive: [1] | [2] | [3] | [5] | [6] | [7]

O=C(CCCc1ccc2cccnc2n1)NCc1cc(-c2ccc(F)c(C(F)(F)F)c2)no1
not listed: [4] | [8]
inactive: all other assays above

O=C([C@H](Cc1ccc(O[S+](=O)([O-])c2cccc3cccnc23)cc1)N[S+](=O)([O-])c1ccccn1)N1CCN(c2ccccc2)CC1
inactive: [1] | [2] | [3] | [6]

O=C(O)CSc1cc(NS(=O)(=O)c2ccc(Br)cc2)c2ccccc2c1O
inactive: [2]
active: [1] 1.79 µM | [3] 7.08 µM | [5] 0.4 µM | [6] 0.631 µM | [7] 0.565 µM

CC(C)c1ccccc1-c1nc(NCC2CCN(c3cccnc3)CC2)c2ccccc2n1
inactive: [1] | [2] | [3] | [6]

CC(C)(C)OC(=O)N1CCN(c2ccc(NCc3ccc4c(-c5ccc(F)cc5)cc(=O)oc4c3)cc2)CC1
inactive: [1] | [3] | [6]
active: [2] 5.04 µM

COc1cccc(CCC(=O)NCCc2nc3ccccc3n2CCOc2ccc(C)cc2)c1
inactive: [1] | [2] | [3] | [5] | [6]
active: [7] 6.34 µM

O=C(Nc1ccc(Cl)c(Cl)c1)Nc1ccc(-c2ccncc2)s1
active: [7] 8.96 µM
inactive: [1] | [2] | [3] | [5] | [6]

O=C1c2ccccc2C(=O)N1Cc1cccnc1
inactive: [1] | [2] | [3] | [5] | [6] | [7]

Cc1c(Cl)cccc1NS(=O)(=O)c1cc2c(cc1Cl)CCC(=O)N2
inactive: [1] | [2] | [3] | [6] | [7]
active: [5] 12.7 µM

O=C(Cc1ccc(Cl)c(Cl)c1)Nc1ccc(S(=O)(=O)O)cc1
inactive: [1] | [2] | [3] | [5] | [6] | [7]

O=C1NS(=O)(=O)c2cc(Br)ccc21
inactive: [1] | [2] | [3] | [5] | [6] | [7]

CN(C)c1ccc(/C=C/C(=O)Nc2cccc([S+](=O)([O-])Nc3ccccc3F)c2)cc1
inactive: [1] | [2] | [3] | [6]

FC(F)(F)c1ccc(-c2nc(-c3nnc4n3CCCCC4)c(C(F)(F)F)o2)cc1
inactive: [1] | [2] | [3] | [6]

Cc1ccc(OCCn2c(CCNC(=O)c3cccs3)nc3ccccc32)cc1
active: [5] 31.8 µM | [7] 12.7 µM
inactive: [1] | [2] | [3] | [6]

COc1ccc(C2Nc3ccccc3C(=O)N2Cc2ccccc2)cc1COc1cccc(C(F)(F)F)c1 (stereo not drawn)
inactive: [1] | [2] | [3] | [6] | [7]
active: [5] 20.1 µM

O=C(/C=C/c1ccc2c(c1)OCO2)Nc1cccc([S+](=O)([O-])Nc2ccccc2F)c1
inactive: [1] | [2] | [3] | [5] | [6] | [7]

— PubChem BioAssay (NCATS)
